Bioassay records (PubChem BioAssay)
Rows were chosen to be rich in hits. Some 2.8% of all compounds tested hit in one or more screens of this group.
MsrA inh: inhibits bovine methionine sulfoxide reductase A. purified bovine MsrA, absorbance read-out. inhibition, % at 15.5 µM. 360,000 tested, 0.75% active. AID 651718; in the data active means inhibition above about 4.5%
bovine MsrA act: bovine methionine sulfoxide reductase A activation. purified bovine MsrA, absorbance read-out. activation, % at 10.6 µM. 360,000 tested, 0.3% active; in the data active means activation above about 7.5%
rCAG RNA binder: molecules binding r(CAG) RNA repeats | r(CAG) RNA repeat, TO-PRO-1 dye displacement fluorescence | inhibition, % at 3 µM | 370,000 tested, 1.3% active;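 active means inhibition above the plate cutoff, the mean of all test compounds on that plate plus 3 SD, cut at about 35% in these data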;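 further: higher means more dye released from RNA so lower well fluorescence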
HGIII-sPLA2 inh: Blocks human group III sPLA2 activity | 370,000 tested, 0.56% active | AID 743126 | QFRET BODIPY PC-A2 liposome hydrolysis, fluorescence | Q9NZ20 | inhibition, % at 12.2 µM;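 active means inhibition above mean plus 3 SD of compounds lying within the high and low control bounds, cut at about 19% in these data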
Target sequence (Q9NZ20 whole entry, looked up): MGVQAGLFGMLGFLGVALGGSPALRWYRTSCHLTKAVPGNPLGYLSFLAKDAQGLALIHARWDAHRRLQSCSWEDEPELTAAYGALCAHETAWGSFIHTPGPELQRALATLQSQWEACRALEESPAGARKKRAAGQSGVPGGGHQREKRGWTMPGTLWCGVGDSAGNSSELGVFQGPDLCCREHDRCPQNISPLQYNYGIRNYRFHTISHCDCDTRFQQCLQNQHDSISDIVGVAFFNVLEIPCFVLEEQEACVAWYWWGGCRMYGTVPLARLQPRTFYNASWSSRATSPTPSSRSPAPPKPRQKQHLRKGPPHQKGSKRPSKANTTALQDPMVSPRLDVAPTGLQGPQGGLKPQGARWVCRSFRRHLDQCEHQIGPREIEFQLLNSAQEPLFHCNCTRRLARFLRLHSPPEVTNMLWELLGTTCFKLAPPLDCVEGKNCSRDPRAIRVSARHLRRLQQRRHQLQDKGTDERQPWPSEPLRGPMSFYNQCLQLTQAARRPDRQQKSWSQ
MsrA act confirm: bovine methionine sulfoxide reductase A activation confirmed; AID 602270; activation, % at 10.6 µM; purified bovine MsrA, absorbance read-out; shares compounds with bovine MsrA act; 1,000 tested, 12% active; in the data active means activation above about 4%;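 further: enzyme coupled to thioredoxin and thioredoxin reductase with NADPH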
Numbers stand for hits; i = inactive; nt = not tested or not shown.

SMILES	MsrA inh	bovine MsrA act	rCAG RNA binder	HGIII-sPLA2 inh	MsrA act confirm
Cc1sc2nc(CSCC(=O)Nc3ccc(N4CCOCC4)cc3)[nH]c(=O)c2c1C	i	i	i	i	nt
Brc1ccc2nc(N3CCN(c4ccccc4)CC3)sc2c1	i	i	i	i	nt
Nn1c(SCC(=O)Nc2ccc(F)c(F)c2)nnc1C1CCCCC1	i	9.3	i	i	i
O=C(c1ccc2c(=O)n(CC3CCCO3)c(=S)[nH]c2c1)N1CCN(c2ccccc2)CC1 (configuration not stated)	i	i	i	i	nt
Cn1nc(C(=O)OCC(=O)Nc2cc(Cl)ccc2C#N)c2ccccc2c1=O	i	10	i	i	i
COCCN(Cc1ccccc1)C(=S)Nc1ccc(OC(F)F)cc1	i	i	i	i	nt
CCn1c(COc2ccccc2)nnc1SCC(=O)CC(=O)Nc1ccccc1OC	i	i	i	i	nt
C=CCN1C(=O)c2ccccc2C1(O)Cc1ccccc1 (configuration not stated)	i	11	i	i	i
O=C(CO)N/N=C/c1ccccc1F	i	i	36	i	nt
CCCC(=O)NC(c1ccc(Cl)cc1Cl)c1ccc2cccnc2c1O (configuration not stated)	i	i	i	26.4	nt
Cn1nc(C(=O)NCc2ccccc2)cc1C(=O)NCc1ccccc1	i	i	i	i	nt
Cc1ccc(C(=O)NC(=S)NCCCN2CCOCC2)cc1	i	i	i	i	nt
O=C(Nc1cccc([N+](=O)[O-])c1)c1ccc([N+](=O)[O-])o1	i	9.8	i	i	5.7
Clc1ccccc1N=Nc1ccccn1	i	34	i	i	i
CN(C)c1ccc(C2NCCS2)cc1 (configuration not stated)	i	i	i	i	nt
CCCNS(=O)(=O)c1ccc(OCC(=O)NCc2ccco2)cc1	i	16	i	i	i
CC1(C(=O)NS(=O)(=O)c2ccccc2)CCN1C(=O)CCc1ccc(Cl)cc1Cl (configuration not stated)	i	i	i	i	nt
COc1ccc(CNS(=O)(=O)NCc2ccccc2F)cc1	i	i	i	i	nt
CC1(Cc2ccc(OC(F)(F)F)cc2)C(=O)Nc2ccc(S(=O)(=O)NC3CCCCC3)cc21 (configuration not stated)	i	20	i	i	i
O=C(NC(=S)NCCc1ccccn1)c1ccccc1	i	i	i	i	nt
C=C1CCC[C@]2(C)C[C@H]3OC(=O)C(CNCCN(CC)CC)[C@H]3CC12 (some centres not stated)	i	8.4	i	i	i
Cc1ccc(C)c(/C(O)=C2\C(=O)C(=O)N(Cc3cccnc3)C2c2cccnc2)c1 (configuration not stated)	4.8	i	i	i	nt
Cc1cccc(C)c1NC(=O)COC(=O)C1CC1	i	9.7	i	i	i
COc1ccc(C(=O)NCc2ccc(Cl)c(Cl)c2)cc1OC	i	i	i	i	nt
CCN(CC)CCOC(=O)c1ccc(NC(=O)CCCN2C(=O)S/C(=C/c3ccc(OC)cc3)C2=S)cc1	nt	i	nt	nt	nt
SMILES	MsrA inh	bovine MsrA act	rCAG RNA binder	HGIII-sPLA2 inh	MsrA act confirm
COc1ccc(C(=O)N2CCC(O)(c3ccc(F)cc3)CC2)cc1OC	i	i	i	i	nt
O=C(NCCc1ccccc1)c1c(F)cccc1F	i	11.1	i	i	i
Cc1c(O)c(CN2CCCC2)cc2c3c(c(=O)oc12)CCC3	i	i	i	i	nt
CCc1cccc(OCC(=O)Nc2c[nH]c(=O)[nH]c2=O)c1	i	i	i	i	nt
COc1ccc(NC(=O)CCCn2c(=O)c3sccc3n(Cc3ccccc3C)c2=O)cc1	i	i	i	i	nt
COc1ccc(C2CC(c3cccs3)=Nc3ccccc3S2)cc1 (configuration not stated)	i	10.1	i	i	i
CCC(Oc1ccccc1C)C(=O)N1CCCN(C)CC1 (configuration not stated)	i	14	i	i	i
S=C1Nc2ccccc2CS1	i	i	i	i	nt
O=C(Nc1ccc(Cl)cc1)Nc1ccccn1	i	8.4	i	i	i
Cc1ccsc1/C=N/n1c(-c2ccco2)n[nH]c1=S	i	11.1	i	i	i
CCOc1cc(C)c(Cl)cc1S(=O)(=O)NCc1ccc2c(c1)OCO2	i	7.8	i	i	i
COc1cc2c(cc1O)[C@@H]1Cc3cc(O)c(OC)cc3[C@H](C2)N1C	i	i	i	i	nt
CN(Cc1ccccc1F)c1ncnc2sccc12	i	14.4	i	i	i
CCOC(=O)c1nn(-c2ccc(C)cc2)c(=O)c2c(N)scc12	i	8.6	i	i	i
Cc1ccc(/C=C/C(=O)Nc2ccc(S(=O)(=O)Nc3onc(C)c3C)cc2)cc1	i	i	68	i	nt
